What was measured:
Assay in all cases: cell viability of combination (% of vehicle); higher = less cytotoxic
Conditions in all cases: 1 µM; 72 h; partner dose: 10 nM
[1] = tested on: HCI01 (cells of a triple-negative basal-like breast cancer xenograft)
Protocol: (§1)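 PDX cells were treated for 72 h with each drug at 1 µM plus carfilzomib (10 nM; 100 nM for WHIM2). Luciferase viability is expressed as percent of vehicle.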

[2] = tested on: UCD52 (cells of a triple-negative basal-like breast cancer xenograft)
Protocol: as §1

[3] = tested on: WHIM30 (cells of a triple-negative basal-like breast cancer xenograft)
Protocol: as §1

| Compound | cell viability of combination [1] | cell viability of combination [2] | cell viability of combination [3] |
| --- | --- | --- | --- |
| Nc1ccc2cc3ccc([NH3+])cc3nc2c1.Nc1ccc2cc3ccc([NH3+])cc3nc2c1.O=S(=O)([O-])[O-] [Proflavine Hemisulfate] + CC(C)C[C@H](NC(=O)[C@H](CCc1ccccc1)NC(=O)CN1CCOCC1)C(=O)N[C@@H](Cc1ccccc1)C(=O)N[C@@H](CC(C)C)C(=O)[C@@]1(C)CO1 [Carfilzomib] | 78 | 94 |  |
| Cl.Fc1ccc(C2CCNCC2COc2ccc3c(c2)OCO3)cc1 (stereo not given) [Paroxetine HCl] + CC(C)C[C@H](NC(=O)[C@H](CCc1ccccc1)NC(=O)CN1CCOCC1)C(=O)N[C@@H](Cc1ccccc1)C(=O)N[C@@H](CC(C)C)C(=O)[C@@]1(C)CO1 [Carfilzomib] | 90.8 | 54.7 |  |
| COCCOC(=O)C1=C(C)NC(C)=C(C(=O)OCC=Cc2ccccc2)C1c1cccc([N+](=O)[O-])c1 (stereo not given) [Cilnidipine] + CC(C)C[C@H](NC(=O)[C@H](CCc1ccccc1)NC(=O)CN1CCOCC1)C(=O)N[C@@H](Cc1ccccc1)C(=O)N[C@@H](CC(C)C)C(=O)[C@@]1(C)CO1 [Carfilzomib] | 104 | 63.2 |  |
| O=C(NC1CCN(CCCCC2(C(=O)NCC(F)(F)F)c3ccccc3-c3ccccc32)CC1)c1ccccc1-c1ccc(C(F)(F)F)cc1 [Lomitapide] + CC(C)C[C@H](NC(=O)[C@H](CCc1ccccc1)NC(=O)CN1CCOCC1)C(=O)N[C@@H](Cc1ccccc1)C(=O)N[C@@H](CC(C)C)C(=O)[C@@]1(C)CO1 [Carfilzomib] | 84.9 | 38.9 |  |
| C=C(c1ccc(C(=O)O)cc1)c1cc2c(cc1C)C(C)(C)CCC2(C)C [Bexarotene] + CC(C)C[C@H](NC(=O)[C@H](CCc1ccccc1)NC(=O)CN1CCOCC1)C(=O)N[C@@H](Cc1ccccc1)C(=O)N[C@@H](CC(C)C)C(=O)[C@@]1(C)CO1 [Carfilzomib] | 71.8 | 79.6 |  |
| CC(CCC(=O)O)C1CCC2C3CCC4CC(O)CCC4(C)C3CCC12C (stereo not given) [Lithocholic Acid] + CC(C)C[C@H](NC(=O)[C@H](CCc1ccccc1)NC(=O)CN1CCOCC1)C(=O)N[C@@H](Cc1ccccc1)C(=O)N[C@@H](CC(C)C)C(=O)[C@@]1(C)CO1 [Carfilzomib] | 67.4 | 60.5 |  |
| Cc1c(Cl)cccc1Nc1ccccc1C(=O)O [Tolfenamic Acid] + CC(C)C[C@H](NC(=O)[C@H](CCc1ccccc1)NC(=O)CN1CCOCC1)C(=O)N[C@@H](Cc1ccccc1)C(=O)N[C@@H](CC(C)C)C(=O)[C@@]1(C)CO1 [Carfilzomib] | 74.7 | 69.7 |  |
| CC(C)N=c1cc2n(-c3ccc(Cl)cc3)c3ccccc3nc-2cc1Nc1ccc(Cl)cc1 [Clofazimine] + CC(C)C[C@H](NC(=O)[C@H](CCc1ccccc1)NC(=O)CN1CCOCC1)C(=O)N[C@@H](Cc1ccccc1)C(=O)N[C@@H](CC(C)C)C(=O)[C@@]1(C)CO1 [Carfilzomib] | 71.9 | 62.7 |  |
| CC[C@H](C)[C@H]1O[C@]2(CC[C@@H]1C)C[C@@H]1C[C@@H](C/C=C(\C)[C@@H](O[C@H]3C[C@H](OC)[C@@H](O[C@H]4C[C@H](OC)[C@@H](O)[C@H](C)O4)[C@H](C)O3)[C@@H](C)/C=C/C=C3\CO[C@@H]4[C@H](O)C(C)=C[C@@H](C(=O)O1)[C@]34O)O2 [Ivermectin] + CC(C)C[C@H](NC(=O)[C@H](CCc1ccccc1)NC(=O)CN1CCOCC1)C(=O)N[C@@H](Cc1ccccc1)C(=O)N[C@@H](CC(C)C)C(=O)[C@@]1(C)CO1 [Carfilzomib] | 92.6 | 43 |  |
| CCOc1nc2cccc(C(=O)OC(C)OC(=O)OC3CCCCC3)c2n1Cc1ccc(-c2ccccc2-c2nn[nH]n2)cc1 (stereo not given) [Candesartan Cilexetil] + CC(C)C[C@H](NC(=O)[C@H](CCc1ccccc1)NC(=O)CN1CCOCC1)C(=O)N[C@@H](Cc1ccccc1)C(=O)N[C@@H](CC(C)C)C(=O)[C@@]1(C)CO1 [Carfilzomib] | 77.5 | 61.4 |  |
| CCCCc1oc2ccccc2c1C(=O)c1cc(I)c(OCCN(CC)CC)c(I)c1.Cl [Amiodarone HCl] + CC(C)C[C@H](NC(=O)[C@H](CCc1ccccc1)NC(=O)CN1CCOCC1)C(=O)N[C@@H](Cc1ccccc1)C(=O)N[C@@H](CC(C)C)C(=O)[C@@]1(C)CO1 [Carfilzomib] | 90.8 | 63.7 |  |
| Nc1c(CC(=O)[O-])cccc1C(=O)c1ccccc1.O.[Na+] [Amfenac Sodium Monohydrate] + CC(C)C[C@H](NC(=O)[C@H](CCc1ccccc1)NC(=O)CN1CCOCC1)C(=O)N[C@@H](Cc1ccccc1)C(=O)N[C@@H](CC(C)C)C(=O)[C@@]1(C)CO1 [Carfilzomib] | 76.5 | 66.3 |  |
| CC(O)C(=O)O.CCOc1ccc2nc3cc(N)ccc3c(N)c2c1.O [Ethacridine lactate monohydrate] + CC(C)C[C@H](NC(=O)[C@H](CCc1ccccc1)NC(=O)CN1CCOCC1)C(=O)N[C@@H](Cc1ccccc1)C(=O)N[C@@H](CC(C)C)C(=O)[C@@]1(C)CO1 [Carfilzomib] | 74.3 | 66.7 |  |
| Clc1ccc(CSC(Cn2ccnc2)c2ccc(Cl)cc2Cl)cc1.O=[N+]([O-])O (stereo not given) [Sulconazole Nitrate] + CC(C)C[C@H](NC(=O)[C@H](CCc1ccccc1)NC(=O)CN1CCOCC1)C(=O)N[C@@H](Cc1ccccc1)C(=O)N[C@@H](CC(C)C)C(=O)[C@@]1(C)CO1 [Carfilzomib] | 93.5 | 62.1 |  |
| N.N.O=C([O-])C1(C(=O)[O-])CCC1.[Pt+2] [Carboplatin] + CC(C)C[C@H](NC(=O)[C@H](CCc1ccccc1)NC(=O)CN1CCOCC1)C(=O)N[C@@H](Cc1ccccc1)C(=O)N[C@@H](CC(C)C)C(=O)[C@@]1(C)CO1 [Carfilzomib] | 81.2 | 70.6 |  |
| COCCn1c2c([n+](Cc3cnccn3)c1C)C(=O)c1ccccc1C2=O.[Br-] + CC(C)C[C@H](NC(=O)[C@H](CCc1ccccc1)NC(=O)CN1CCOCC1)C(=O)N[C@@H](Cc1ccccc1)C(=O)N[C@@H](CC(C)C)C(=O)[C@@]1(C)CO1 [Carfilzomib] | 25.5 | 17.4 |  |
| O=C1C=CC=CC1=C1NC(=C2C=CC=CC2=O)N(c2ccc(C(=O)O)cc2)N1 [Deferasirox] + CC(C)C[C@H](NC(=O)[C@H](CCc1ccccc1)NC(=O)CN1CCOCC1)C(=O)N[C@@H](Cc1ccccc1)C(=O)N[C@@H](CC(C)C)C(=O)[C@@]1(C)CO1 [Carfilzomib] | 67.8 | 61.2 |  |
| CCC(=C(c1ccccc1)c1ccc(OCCN(C)C)cc1)c1ccccc1.O=C(O)CC(O)(CC(=O)O)C(=O)O [Tamoxifen Citrate] + CC(C)C[C@H](NC(=O)[C@H](CCc1ccccc1)NC(=O)CN1CCOCC1)C(=O)N[C@@H](Cc1ccccc1)C(=O)N[C@@H](CC(C)C)C(=O)[C@@]1(C)CO1 [Carfilzomib] | 90.4 | 71.2 | 23.8 |
| Nc1ncn(C2OC(CO)C(O)C2O)c(=O)n1 (stereo not given) [5-Azacytidine] + CC(C)C[C@H](NC(=O)[C@H](CCc1ccccc1)NC(=O)CN1CCOCC1)C(=O)N[C@@H](Cc1ccccc1)C(=O)N[C@@H](CC(C)C)C(=O)[C@@]1(C)CO1 [Carfilzomib] | 75.9 | 68.2 |  |
| CS(=O)(=O)O.Cc1c(O)cccc1C(=O)NC(CSc1ccccc1)C(O)CN1CC2CCCCC2CC1C(=O)NC(C)(C)C (stereo not given) [Nelfinavir Mesylate] + CC(C)C[C@H](NC(=O)[C@H](CCc1ccccc1)NC(=O)CN1CCOCC1)C(=O)N[C@@H](Cc1ccccc1)C(=O)N[C@@H](CC(C)C)C(=O)[C@@]1(C)CO1 [Carfilzomib] | 80.3 | 57.2 |  |
| Clc1ccc(C(Cn2ccnc2)OCc2ccc(Sc3ccccc3)cc2)c(Cl)c1.O=[N+]([O-])O (stereo not given) [Fenticonazole Nitrate] + CC(C)C[C@H](NC(=O)[C@H](CCc1ccccc1)NC(=O)CN1CCOCC1)C(=O)N[C@@H](Cc1ccccc1)C(=O)N[C@@H](CC(C)C)C(=O)[C@@]1(C)CO1 [Carfilzomib] | 83.9 | 65.2 |  |
| O=C(O)c1cc(O)c(O)c(O)c1 [Gallic acid] + CC(C)C[C@H](NC(=O)[C@H](CCc1ccccc1)NC(=O)CN1CCOCC1)C(=O)N[C@@H](Cc1ccccc1)C(=O)N[C@@H](CC(C)C)C(=O)[C@@]1(C)CO1 [Carfilzomib] | 74.5 | 60.9 | 16.3 |
| CCOC(=O)C1=C(COCCN)NC(C)=C(C(=O)OC)C1c1ccccc1Cl (stereo not given) [Amlodipine] + CC(C)C[C@H](NC(=O)[C@H](CCc1ccccc1)NC(=O)CN1CCOCC1)C(=O)N[C@@H](Cc1ccccc1)C(=O)N[C@@H](CC(C)C)C(=O)[C@@]1(C)CO1 [Carfilzomib] | 113 | 62.5 |  |
| Cc1cccc(CN2CCN(C(c3ccccc3)c3ccc(Cl)cc3)CC2)c1.Cl.Cl (stereo not given) [Meclizine 2HCl] + CC(C)C[C@H](NC(=O)[C@H](CCc1ccccc1)NC(=O)CN1CCOCC1)C(=O)N[C@@H](Cc1ccccc1)C(=O)N[C@@H](CC(C)C)C(=O)[C@@]1(C)CO1 [Carfilzomib] | 105 | 57.2 |  |
